MARV entry inh: qHTS for inhibitors of binding or entry into cells for Marburg Virus; Marburg virus pseudotyped entry inhibition, cell reporter; AID 540276, 2011; Potency, µM (titrated, usually from 37.8 µM), usual class: inhibitors; 300,000 compounds, 1.8% hits; calls by dose curve; tested in HEK293 cells
FBPA Giardia inh: qHTS Assay for Inhibitors of Fructose-1,6-bisphosphate Aldolase from Giardia Lamblia | A8B2U2 | purified Giardia FBPA | Potency, µM (titrated, usually from 59.6 µM), most hits filed as inhibitors | 290,000 compounds, 0.71% hits; note: nearly all actives have a fitted effect of over 55% in size
Target sequence (A8B2U2 whole entry, looked up): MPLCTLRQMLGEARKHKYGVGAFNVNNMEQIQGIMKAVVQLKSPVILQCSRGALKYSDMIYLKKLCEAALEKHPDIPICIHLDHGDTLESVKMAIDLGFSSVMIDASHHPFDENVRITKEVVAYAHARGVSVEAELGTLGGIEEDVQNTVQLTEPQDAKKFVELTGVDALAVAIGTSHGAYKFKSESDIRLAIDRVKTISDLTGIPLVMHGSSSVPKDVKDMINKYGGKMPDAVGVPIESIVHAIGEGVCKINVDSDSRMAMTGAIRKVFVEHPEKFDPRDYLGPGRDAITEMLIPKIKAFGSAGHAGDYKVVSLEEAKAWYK
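Giardia FBPA (40 nM reagent) was preincubated 10 min at RT with compound (up to 57.5 uM final), then substrate plus GAPDH/TPI/NAD/arsenate coupling system with diaphorase/resazurin was added; resorufin fluorescence (525/598 nm) was read after 20 min.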
HCV inhibitor: qHTS Assay for Inhibitors of Hepatitis C Virus (HCV). Huh7.5.1 HCVcc-Cre infection, luciferase reporter, 44 h. Potency, µM (top dose mostly 41.8 µM), hits mostly inhibitors. 340,000 compounds, 3.4% hits
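Infectious HCV cell culture screen: compound-treated cells (1,000/well, pre-plated 4 h) are infected with HCVcc-Cre at roughly 0.5 moi and grown 44 h. Infection is quantified by luciferase signal after 15 min substrate incubation at room temperature.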
Lassa entry inh: qHTS for Inhibitors of binding or entry into cells for Lassa Virus | 300,000 compounds, 1.2% hits | Potency, µM (top dose mostly 37.9 µM), hits mostly inhibitors | Lassa virus pseudotype entry inhibition, cell reporter; calls by dose curve; tested in HEK293 cells; note: nearly all actives have a fitted effect of over 50% in size
HCMV inh: qHTS Assay for inhibitors of the human cytomegalovirus (HCMV). activity change, negative = inhibition, % at 57.5 µM. HFF cells, HCMV-luciferase reporter, 72 h; active compounds read low. 410,000 compounds, 4.5% hits. AID 1259415, 2018; in the data active = activity change below about -60%; inconclusive = no clear call, values can overlap the other calls; inactive = above about -39%
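Steps: HFFs plated, 16 h 37C; compounds added; HCMV-luciferase added to MOI 1 PFU/cell; 72 h 37C; OneGlo reagent, 5 min room temperature; luminescence read, normalized to controls.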
FMDV inh: High Throughput Screening for Foot and Mouth Disease Virus Antivirals; FMDV antiviral cell-based qHTS; Potency, µM (doses to about 57.9 µM), usual class: inhibitors; 410,000 compounds, 1.2% hits; AID 1159524, 2015; calls by dose curve; tested in HEK293T cells; note: read-out not given here; nearly all actives have a fitted effect of over 45% in size
Hits are given with their value; – = inactive; ? = inconclusive; · = no result shown; [ ] = another dose, or the depositor's remark. In the library only some 8.3% were active in any assay of this set; here they are far more common. Unless noted, calls come from the whole dose curve; as a rule, active = well fitted curve in the direction sought with a large enough effect; inconclusive = small, poorly fitted or top-dose-only effect, or another doubt; inactive = no such curve, though single readings can be large; an effect the other way counts as inactive or inconclusive.

SMILES | MARV entry inh | FBPA Giardia inh | HCV inhibitor | Lassa entry inh | HCMV inh | FMDV inh
COc1ccc(C(=O)C(Cc2ccccc2)N(C)C)cc1 (centres undefined) | – | – | – | – | – | –
CCOC(=O)[C@]12CCCC=C1N(Cc1ccco1)C(=O)[C@H](CC(=O)N1CCCCC1)C2 | · | · | · | · | – | –
CC(C)CC(NC(=O)CCCNC(=O)CCC(=O)OC1O[C@H]2OC3(C)CC[C@H]4[C@H](C)CCC(C1C)C24OO3)C(=O)O (some centres undefined) | ? | – | ? | ? | -63.1 | –
CCOc1ccc(-c2cc(C(=O)N/N=C(\C)c3cccnc3)c3ccccc3n2)c(OCC)c1 | 3.98µM | – | ? | ? | – | –
O=C(NNC(=S)Nc1cccc(C(F)(F)F)c1)c1ccc(Cl)cc1Cl | ? | ? | ? | – | -66.5 | –
CN1C[C@H](C(=O)N[C@]2(C)O[C@]3(O)[C@H]4CCCN4C(=O)[C@H](Cc4ccccc4)N3C2=O)C[C@H]2c3cccc4[nH]cc(c34)C[C@@H]21 | · | – | · | · | · | ·
Cc1ccc(Sc2c(C)nn(C(=O)c3ccc(Cl)cc3)c2C)cc1 | – | · | · | – | – | –
OC1c2cc(Br)ccc2N=C2CCCN21 (centres undefined) | · | – | ? | · | -99.8 | ?
Cc1ccc(C2CCN(C(=O)Nc3ccc(Cl)c(Cl)c3)C2)cc1 (centres undefined) | · | · | · | – | – | –
COc1ccc(Oc2nnc(-c3ccc(C)cc3)c3ccccc23)cc1 | – | – | – | – | – | ·
Cc1ccc(C)c(C(=O)COc2ccccc2[N+](=O)[O-])c1 | – | – | – | – | – | –
CCOC(=O)c1sc2nc(C)nc(NCc3ccccc3OC)c2c1C | ? | – | ? | – | -73 | ?
COc1ccc(NC(=O)c2cccc([N+](=O)[O-])c2)cc1 | – | – | ? | ? | – | –
CCN(Cc1ccncc1)C(=O)CC1C(=O)NCCN1Cc1ccc(F)c(F)c1 (centres undefined) | · | – | – | · | -78 | –
Cc1ccc(S(=O)c2ccc([N+](=O)[O-])c3nonc23)cc1 (centres undefined) | · | · | · | · | -95.0 | ?
CCOC(=O)C1CCN(C/C=C/c2ccccc2)CC1 | · | ? | – | · | – | –
COc1ccc(CN2CC(=O)N(c3ccc(Cl)cc3)C2=S)cc1OC | – | – | – | – | – | –
O=C(CCc1nnc2n(Cc3ccccc3)c(=O)c3ccccc3n12)NCCCN1CCCCC1 | ? | – | – | – | -62 | –
O=C1C2C3C=CC(C3=C(c3ccccc3)c3ccccc3)C2C(=O)N1Cc1ccccc1 (centres undefined) | ? | – | 11µM | ? | – | ?
O=c1oc2ccccc2c(N2CCCCC2)c1[N+](=O)[O-] | – | – | – | – | – | ?
C/C(=N\NC(=O)c1cc(-c2cccnc2)nc2ccccc12)c1ccccc1O | 10µM | – | 3.98µM | ? | -101.9 | –
C=CC[C@@H]1C=C[C@@H](Oc2ccc(OC)cc2)[C@H](COC(=O)c2ccc(Br)cc2)O1 | – | · | · | · | · | ·
CCCCNC(=S)N1CCn2cccc2C1c1ccc(F)cc1 (centres undefined) | 6.31µM | – | – | 12.6µM | – | –
Cc1cccc(Cn2cc(C(=O)Nc3ccc(F)c(C(F)(F)F)c3)ccc2=O)c1 | · | · | · | – | ? | ?
O=C(COc1ccccc1[N+](=O)[O-])Nc1ccc2oc(=O)ccc2c1 | · | · | – | · | – | –
SMILES | MARV entry inh | FBPA Giardia inh | HCV inhibitor | Lassa entry inh | HCMV inh | FMDV inh
Cc1cc(N2CCN(C(c3ccccc3)c3ccccc3)CC2)n2ncnc2n1 | – | – | – | – | -97.3 | ?
COc1ccc(NC(=S)NNC(=S)Nc2cccc(C(F)(F)F)c2)cc1 | ? | – | ? | ? | -76.1 | –
Cc1ccccc1NC(=O)C1CCN(S(=O)(=O)c2cccs2)CC1 | – | – | – | · | – | –
CN(C)c1ncc2nc(-c3cc(F)cc(F)c3)c(=O)n(C[C@H]3CCCO3)c2n1 | · | – | · | · | · | –
Cc1ccc(C(=O)NC(NC(=O)c2ccc(C)cc2)c2cccc([N+](=O)[O-])c2)cc1 | – | – | – | – | -60.2 | –
O=C(c1ccc2c(c1)N(Cc1ccccc1)C(=O)c1ccccc1S2(=O)=O)N1CCCCCC1 | – | · | · | ? | – | –
NC(=S)N/N=C/c1ccccc1 | – | ? | – | – | – | –
Cc1ccc(SCc2cc(=O)[nH]c(N3CCN(Cc4ccc5c(c4)OCO5)CC3)n2)cc1 | – | – | – | – | -63 | –
COc1ccc(Cn2ccc3nc(C)c(C(=O)N4CCN(c5cc(C)ccc5C)CC4)cc3c2=O)cc1 | · | · | · | – | – | ?
CCOC(=O)[C@]12CCCC=C1N(Cc1ccco1)C(=O)[C@H](CC(=O)N1CCSCC1)C2 | · | · | · | · | -81.6 | –
Cc1cc(NC(=O)CSc2nc(C(C)C)nc3ccccc23)no1 | ? | – | 12.6µM | ? | ? | ?
